PubChem BioAssay (NCATS)
Results filed as inconclusive are left out. The source made the active and inactive calls. Unless noted, the call rests on the fitted dose curve; in most records, active means well fitted curve in either direction with a large enough effect (not every such curve was filed as active); inconclusive means small, poorly fitted or top-dose-only effect, or another doubt; inactive means flat fitted curve, though single readings scatter.

What was measured:
[1] = target: Lysosomal acid glucosylceramidase (Homo sapiens) (UniProt P04062); test: Glucocerebrosidase-p2 (AID 348; in the data active means potency below about 10 µM; further: potency means the concentration at half of the fitted maximal effect); settings: purified GBA, blue fluorogenic substrate, 40 min
How it was run: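 Normal human glucocerebrosidase (0.2 nM) with blue fluorogenic substrate (80 uM final) in citrate/phosphate pH 5.9 with 10mM sodium taurocholate, 0.01% tween-20; 40 min RT, NaOH/glycine stop; fluorescence Ex 365/Em 440; AC50 from a titration from 0.6 nM upwards.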

[2] = AP1 Signaling Pathway (AID 357); settings: ME-180 AP-1-bla reporter, EGF-induced, beta-lactamase ratio, 5 h; at 7.69 µM (top of the series) unless noted;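 further: ME-180 reporter cells stimulated with EGF at its EC50 level; on the % scale 0 is the no-effect control and ±100 the full control effect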
How it was run: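 Cells are seeded overnight, exposed to compound titrations and an EC50 level of EGF for 5 hours at 37 °C, then loaded with CCF4 dye for 2.5 hours. Beta-lactamase activity under the AP-1 element is read as a blue/green ratio.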

[3] = NFAT Signaling Pathway (AID 444); settings: Jurkat NFAT-bla M1, carbachol, beta-lactamase ratio, 5 h; at 7.69 µM (top of the series) unless noted;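 further: carbachol stimulus at about its EC50 of 1 µM final; on the % scale 0 is the no-effect control and ±100 the full control effect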
How it was run: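 Read-out: CCF4 FRET ratio (460 nm/530 nm) after 1 h RT dye loading, used for %activity and AC50 from titration series. Cells: Jurkat NFAT-β-lactamase/M1 line, treated with compound plus 1 uM carbachol for 5 h, 37 °C.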

[4] = Stat Signaling Pathway (AID 446); settings: ME-180 (cervical carcinoma) SIE beta-lactamase reporter, IL-6 stimulated, 5 h; at 7.69 µM (top of the series) unless noted;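 further: ME-180 cervical cancer cells given 40 pM IL-6 alongside compound; SIE-controlled beta-lactamase reporter measured as 460/530 nm FRET emission ratio; on the % scale 0 is the no-effect control and ±100 the full control effect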
How it was run: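 Emission at 460 and 530 nm (excitation 405 nm) reports SIE-controlled beta-lactamase in ME-180 cells. Cells received compound with 40 pM IL-6 for 5 hrs at 37 C; data scaled between 300 pM IL-6 and 125 nM JAK-inhibitor controls.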

[5] = target: Glucocorticoid receptor (Homo sapiens) (UniProt P04150); test: GR-GFP Redistribution (AID 450;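 active means compounds whose dose series gives a full or clear partial fitted curve of increased nuclear translocation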; further: potency means the concentration at half of the fitted maximal effect); settings: U2OS GR-GFP nuclear translocation, laser cytometry, 2 h
[6] = target: Glucocorticoid receptor (Homo sapiens) (UniProt P04150); test: GR-EFC Redistribution (AID 451; calls by dose curve; further: potency means the concentration at half of the fitted maximal effect); settings: CHO-K1 GR-EFC translocation, beta-gal luminescence, 2 h
How it was run: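 Translocation of GR-ED fusion to nuclear EA restores b-gal, read by luminescence after 1 h room-temperature detection. Engineered CHO-K1 biosensor cells, 1,000/well, exposed 2 h at 37 C to titrations up to 46 uM final.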

[7] = target: Mitogen-activated protein kinase 10 (Mus musculus) (UniProt Q61831); test: JNK3 AlphaScreen Assay (AID 530); settings: JNK3 lysate, c-Jun phosphorylation; series mostly up to 11.4 µM;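 further: kinase came from lysate of stimulated human HepG2 cells; signal reports phosphorylation of biotinylated GST-cJun 1-79 at Ser73 with 10 µM ATP; on the % scale 0 is the no-effect control and ±100 the full control effect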
How it was run: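 qHTS titrations with 15 min compound pre-incubation before adding ATP (10 uM final). Read-out: AlphaScreen of Ser73-phosphorylated biotin-GST-cJun using HepG2 lysate JNK3 activated by IL-1β and TNFα.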

[8] = target: 3',5'-cyclic-AMP phosphodiesterase 4B (Homo sapiens) (UniProt Q07343); test: qHTS Assay for Inhibitors of PDE-IV (AID 607; active means well fitted activation curve with a large enough effect in the main read-out, with a control signal flat, not every such curve was filed as active; further: % of control where 0% means no effect); settings: HEK293 ACTOne CNG channel cells, membrane potential fluorescence; series mostly up to 22.9 µM
How it was run: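 The readout is membrane depolarisation from a cAMP-sensing CNG channel, detected with a potential dye at ex 535/em 590. Cells were HEK293-derived (endogenous PDE-IV) at 1000 cells/well, titrated up to 22.9 uM final.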

Glucocorticoid receptor (Homo sapiens), sequence (P04150 whole entry, looked up, the tested form may be a part): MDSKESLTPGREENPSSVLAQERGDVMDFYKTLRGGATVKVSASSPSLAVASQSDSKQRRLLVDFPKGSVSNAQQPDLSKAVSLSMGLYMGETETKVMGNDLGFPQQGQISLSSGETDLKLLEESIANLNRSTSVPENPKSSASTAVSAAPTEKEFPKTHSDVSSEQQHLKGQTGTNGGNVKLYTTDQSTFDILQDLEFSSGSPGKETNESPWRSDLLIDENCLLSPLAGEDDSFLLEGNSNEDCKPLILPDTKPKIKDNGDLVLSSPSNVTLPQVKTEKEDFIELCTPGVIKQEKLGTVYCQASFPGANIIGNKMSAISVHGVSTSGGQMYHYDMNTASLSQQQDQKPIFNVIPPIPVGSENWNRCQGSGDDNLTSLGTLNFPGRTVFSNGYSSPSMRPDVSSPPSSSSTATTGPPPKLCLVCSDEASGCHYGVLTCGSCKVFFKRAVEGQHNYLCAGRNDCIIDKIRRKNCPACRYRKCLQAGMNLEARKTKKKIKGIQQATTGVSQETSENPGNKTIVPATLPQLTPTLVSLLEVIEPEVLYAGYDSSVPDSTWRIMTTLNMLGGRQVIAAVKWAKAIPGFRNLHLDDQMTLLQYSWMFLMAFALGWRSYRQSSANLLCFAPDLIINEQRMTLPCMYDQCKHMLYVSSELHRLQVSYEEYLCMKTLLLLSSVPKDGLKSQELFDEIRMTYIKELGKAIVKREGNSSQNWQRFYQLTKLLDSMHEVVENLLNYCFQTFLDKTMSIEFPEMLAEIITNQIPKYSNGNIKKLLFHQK
Lysosomal acid glucosylceramidase (Homo sapiens), sequence (P04062 whole entry, looked up): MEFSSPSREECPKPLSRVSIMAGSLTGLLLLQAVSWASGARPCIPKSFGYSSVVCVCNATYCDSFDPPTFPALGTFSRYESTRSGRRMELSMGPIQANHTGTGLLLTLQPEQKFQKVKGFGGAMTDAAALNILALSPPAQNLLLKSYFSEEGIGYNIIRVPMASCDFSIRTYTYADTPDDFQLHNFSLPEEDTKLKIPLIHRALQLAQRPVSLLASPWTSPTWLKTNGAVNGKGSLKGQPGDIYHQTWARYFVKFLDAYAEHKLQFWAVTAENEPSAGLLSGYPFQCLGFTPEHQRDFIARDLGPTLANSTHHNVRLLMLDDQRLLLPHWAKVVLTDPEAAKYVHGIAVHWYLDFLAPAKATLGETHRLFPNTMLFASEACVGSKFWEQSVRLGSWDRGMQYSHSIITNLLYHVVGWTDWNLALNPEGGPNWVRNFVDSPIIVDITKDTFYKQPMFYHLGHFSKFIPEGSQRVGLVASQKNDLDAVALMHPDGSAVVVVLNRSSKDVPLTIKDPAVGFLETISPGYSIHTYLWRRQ
3',5'-cyclic-AMP phosphodiesterase 4B (Homo sapiens), sequence (Q07343 whole entry, looked up): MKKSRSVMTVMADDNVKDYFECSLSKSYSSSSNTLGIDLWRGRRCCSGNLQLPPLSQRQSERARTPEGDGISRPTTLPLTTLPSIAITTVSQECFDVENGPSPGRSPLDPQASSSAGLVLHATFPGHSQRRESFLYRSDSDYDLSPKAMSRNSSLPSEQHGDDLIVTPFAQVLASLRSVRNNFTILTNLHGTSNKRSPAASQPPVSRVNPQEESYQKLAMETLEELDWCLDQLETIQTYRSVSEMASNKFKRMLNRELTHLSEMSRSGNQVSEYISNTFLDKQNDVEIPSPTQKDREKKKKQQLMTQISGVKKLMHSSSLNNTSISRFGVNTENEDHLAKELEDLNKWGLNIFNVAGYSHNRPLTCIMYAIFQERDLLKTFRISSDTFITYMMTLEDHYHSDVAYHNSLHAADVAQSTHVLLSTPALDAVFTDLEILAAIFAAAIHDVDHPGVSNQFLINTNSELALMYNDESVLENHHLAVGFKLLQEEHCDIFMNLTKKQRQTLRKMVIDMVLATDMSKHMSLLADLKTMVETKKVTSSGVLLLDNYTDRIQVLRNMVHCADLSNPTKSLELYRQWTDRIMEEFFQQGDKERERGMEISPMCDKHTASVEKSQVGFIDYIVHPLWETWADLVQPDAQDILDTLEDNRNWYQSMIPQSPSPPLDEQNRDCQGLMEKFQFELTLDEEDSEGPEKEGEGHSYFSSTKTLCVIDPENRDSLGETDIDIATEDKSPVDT

CNS(=O)(=O)c1ccccc1C(=N)c1ccccc1
inactive: Potency [1] > 11.4 µM | activity change, negative = inhibition [2] -4.6% | activity change, negative = inhibition [3] 1.97% | activity, negative = inhibition [4] 0.878% | Potency [5] > 46 µM | Potency [6] > 9.22 µM | Potency [7] | Potency [8]

Cc1cc2cc3c(=O)[nH]c(=O)[nH]c3nc2cc1C
inactive: Potency [1] > 11.4 µM | activity change, negative = inhibition [2] -6.37% | activity change, negative = inhibition [3] 11.7% | activity, negative = inhibition [4] -6.9% | Potency [5] > 46 µM | Potency [6] > 9.22 µM | Potency [7] | Potency [8]

COc1cc(NCC[C@@H]2CCCCN2)c2ncccc2c1
inactive: Potency [1] > 11.4 µM | activity change, negative = inhibition [2] 28.5% | activity change, negative = inhibition [3] -23.9% | activity, negative = inhibition [4] 13.7% | Potency [5] > 46 µM | Potency [6] > 9.22 µM | Potency [7] | Potency [8]

C=C(C)CN(CC#N)CC(=C)C
inactive: Potency [1] > 11.4 µM | activity change, negative = inhibition [2] 2.17% | activity change, negative = inhibition [3] 9.57% | activity, negative = inhibition [4] 16.5% | Potency [5] > 46 µM | Potency [6] > 9.22 µM | Potency [7] | Potency [8]

O=C1CC[C@](CCc2nc3ccccc3[nH]2)(c2ccccc2)C(=O)N1
inactive: Potency [1] > 11.4 µM | activity change, negative = inhibition [2] 1.26% | activity change, negative = inhibition [3] 7.74% | activity, negative = inhibition [4] 3.31% | Potency [5] > 46 µM | Potency [6] > 9.22 µM | Potency [7] | Potency [8]

NNC(=O)c1ccc(OCc2nc3ccccc3[nH]2)cc1
inactive: Potency [1] > 11.4 µM | activity change, negative = inhibition [2] -12.3% | activity change, negative = inhibition [3] 13.6% | activity, negative = inhibition [4] -6.78% | Potency [5] > 46 µM | Potency [6] > 9.22 µM | Potency [7] | Potency [8]

COc1ccc(Oc2ncc3nc(-c4ccc(Cl)cc4)c(=O)n(CCC#N)c3n2)cc1
inactive: Potency [1] > 11.4 µM | activity change, negative = inhibition [2] -25.6% | activity change, negative = inhibition [3] 0.455% | activity, negative = inhibition [4] -7.87% | Potency [5] > 46 µM | Potency [6] > 46 µM | Potency [7] | Potency [8]

CC1=C(/C=C\C(=O)O)C(C)(C)CCC1
inactive: Potency [1] > 11.4 µM | activity change, negative = inhibition [2] 4.18% | activity change, negative = inhibition [3] 11.9% | activity, negative = inhibition [4] 0.469% | Potency [5] > 46 µM | Potency [6] > 9.22 µM | Potency [7] | Potency [8]

CCOC(=O)c1c(O)[nH]c(=O)c(CC)c1C
inactive: Potency [1] > 11.4 µM | activity change, negative = inhibition [2] -5.14% | activity change, negative = inhibition [3] -3.29% | activity, negative = inhibition [4] 13.4% | Potency [5] > 46 µM | Potency [6] > 9.22 µM | Potency [7] | Potency [8]

S=c1nc(-c2nc(=S)[nH]c3c2CCCCCCCCCC3)c2c([nH]1)CCCCCCCCCC2
inactive: Potency [1] > 11.4 µM | activity change, negative = inhibition [2] -8.81% | activity change, negative = inhibition [3] 15.1% | activity, negative = inhibition [4] 9.8% | Potency [5] > 46 µM | Potency [6] > 9.22 µM | Potency [7] | Potency [8]

c1ccc(CN2COc3c(ccc4c5c(ccc34)CN(Cc3ccccc3)CO5)C2)cc1
inactive: Potency [1] > 11.4 µM | activity change, negative = inhibition [2] -0.336% | activity change, negative = inhibition [3] 7.9% | activity, negative = inhibition [4] 8.56% | Potency [5] > 46 µM | Potency [6] > 9.22 µM | Potency [7] | Potency [8]

Cc1nc(-c2ccccc2)c(Cc2ccccc2O)c(=O)[nH]1
inactive: Potency [1] > 11.4 µM | activity change, negative = inhibition [2] -9.11% | activity change, negative = inhibition [3] 4.59% | activity, negative = inhibition [4] 0.211% | Potency [5] > 46 µM | Potency [6] > 9.22 µM | Potency [7] | Potency [8]

COc1nc(Cl)nc(Cl)c1Cl (tested in a mixture with another compound)
inactive: Potency [1] > 11.4 µM | activity change, negative = inhibition [2] 2.89% | activity change, negative = inhibition [3] 3.88% | activity, negative = inhibition [4] 7.12% | Potency [5] > 46 µM | Potency [6] > 9.22 µM | Potency [7] | Potency [8]

COc1ccc(Br)c2c1C[C@H](C(=O)O)CC2
inactive: Potency [1] > 11.4 µM | activity change, negative = inhibition [2] 12.4% | activity change, negative = inhibition [3] 2.11% | activity, negative = inhibition [4] -1.98% | Potency [5] > 46 µM | Potency [6] > 9.22 µM | Potency [7] | Potency [8]

CN(C)Cc1cc(C(C)(C)C)cc(CN(C)C)c1O
inactive: Potency [1] > 11.4 µM | activity change, negative = inhibition [2] 12.4% | activity change, negative = inhibition [3] 3.21% | activity, negative = inhibition [4] -1.5% | Potency [5] > 46 µM | Potency [6] > 9.22 µM | Potency [7] | Potency [8]

Cc1ccc(CN2CCN(Cc3ccc(C)o3)[C@@H](C)C2)o1
inactive: Potency [1] > 11.4 µM | activity change, negative = inhibition [2] -2.23% | activity change, negative = inhibition [3] -7.45% | activity, negative = inhibition [4] 1.61% | Potency [5] > 46 µM | Potency [6] > 9.22 µM | Potency [7] | Potency [8]
